Giardia kill – Giardia lamblia killing. Giardia lamblia trophozoite viability. activity change, % at 7.66 µM, hits read low. 340,000 compounds, 0.15% hits. AID 540267; in the data active means activity change below about -80%; inconclusive means between about -30% and that limit;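 further: parasites exposed to compound for two days anaerobically before the ATP read; on the % scale 0 is the no-effect control and ±100 the full control effect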
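Media and compound were dispensed first, then trophozoites at 100 cells/well; plates sat 48 hrs at 37 deg C without oxygen before ATP luminescence reagent was added and read after 15-30 min at room temperature.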
BRCA1 expr act – increases BRCA1 expression. MCF7-BRCA1-FFLuc reporter, luminescence, 48 h; response scale: scaled: vehicle 0%, 10 µM genistein 100%. Potency, µM (highest dose often 46.1 µM), for inactives: at the highest dose activation, actives largely listed as activators. 380,000 compounds, 1.1% hits. AID 624202; further: potency means the concentration at half of the fitted maximal effect; nearly all actives have a fitted effect of over 80% in size
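Compounds are tested at multiple concentrations on MCF7 BRCA1-luciferase reporter cells seeded at 2000 per well; after 48 h, a single luminescence end-point is taken and curves fitted to the normalized data.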
p53 reactivation – re-activators of mutant p53; H1299 p53-A138V BP100-luciferase reporter, luminescence, 24 h; Potency, µM (titrated, usually from 92.2 µM), inactives show top-dose activity change, positive = activation, usual class: activators; 320,000 compounds, 0.063% hits; AID 504706; further: potency means the concentration at half of the fitted maximal effect; % of control where 0% means no effect; nearly all actives have a fitted effect of over 45% in size
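H1299 (p53-null), stable ts p53-A138V + BP100-Luc; 1000 cells/well, Opti-MEM/10% FBS; cpd 4 pt, 1:5; 24 h, 37 deg C, 5% CO2; detection reagent 10 min RT; luminescence.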
Gal4-VP16 FLuc – counter-screen for ROR gamma inhibitors: Gal4-VP16 reporter; Drosophila S2 Gal4-VP16 UAS-luciferase, luminescence, 20 h; Potency, µM (doses to about 53.6 µM), without a hit: at the top dose activity, negative = inhibition, usual class: inhibitors; 310,000 compounds, 3.5% hits; AID 2546;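 further: Gal4-VP16 expression switched on by copper sulfate through the metallothionein promoter; potency means the concentration at half of the fitted maximal effect; on the % scale 0 is the no-effect control and ±100 the full control effect; nearly all actives have a fitted effect of over 50% in size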
ELG1 DNA repair – inhibitors of ELG1-dependent DNA repair in HEK293T cells | AID 504467 | HEK293T ELG1-luciferase reporter, luminescence, 16 h; DNA damage induced by 5-fluorouridine | 330,000 compounds, 2.3% hits | Potency, µM (titrated, usually from 46.1 µM), without a hit: at the highest dose activity change, negative = inhibition, most hits filed as inhibitors; further: potency means the concentration at half of the fitted maximal effect; on the % scale 0 is the no-effect control and ±100 the full control effect; nearly all actives have a fitted effect of over 55% in size
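Overnight (16 hr) co-exposure of 2,000 cells/well to 5-fluorouridine and compound at 37 °C preceded detection. Luciferase was quantified via ONE-Glo luminescence; loss of signal denotes inhibition.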
RORg inh – inhibitors of mouse ROR gamma transcriptional activity | AID 2551 | Drosophila S2 Gal4-RORgamma UAS-luciferase reporter, 20 h | P51450 | Potency, µM (series often up to 53.6 µM), for the others: at the highest dose activity change, negative = inhibition, actives largely listed as inhibitors | 310,000 compounds, 5.4% hits; further: potency means the concentration at half of the fitted maximal effect; on the % scale 0 is the no-effect control and ±100 the full control effect; nearly all actives have a fitted effect of over 60% in size
Target sequence (P51450 whole entry, looked up, the tested form may be a part): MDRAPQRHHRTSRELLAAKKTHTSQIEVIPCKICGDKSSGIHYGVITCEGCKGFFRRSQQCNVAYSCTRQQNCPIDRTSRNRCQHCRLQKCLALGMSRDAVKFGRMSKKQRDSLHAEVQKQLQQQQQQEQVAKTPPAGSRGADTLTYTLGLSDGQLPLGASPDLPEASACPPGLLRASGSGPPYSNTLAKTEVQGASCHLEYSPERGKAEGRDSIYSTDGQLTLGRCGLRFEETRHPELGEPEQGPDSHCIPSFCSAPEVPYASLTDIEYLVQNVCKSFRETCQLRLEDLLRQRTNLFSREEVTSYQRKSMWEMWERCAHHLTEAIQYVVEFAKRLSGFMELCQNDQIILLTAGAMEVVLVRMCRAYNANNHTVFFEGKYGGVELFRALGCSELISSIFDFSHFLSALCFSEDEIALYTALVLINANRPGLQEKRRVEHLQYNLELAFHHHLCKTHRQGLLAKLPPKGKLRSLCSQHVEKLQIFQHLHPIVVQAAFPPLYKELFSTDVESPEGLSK
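Stably transfected Drosophila Schneider cells are the test system, with ROR gamma fused to Gal4 and luciferase under UAS control; luminescence is read after 20 hr of 700 uM copper sulfate induction at ambient temperature.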
An asterisk follows results filed as active; [ ] = remark or other dose. Only some compounds are listed: those with a hit (about 7.6% of all), similar ones and a draw of the others. Unless noted, the call rests on the fitted dose curve; in most records, active means well fitted curve in the direction sought with a large enough effect; inconclusive means small, poorly fitted or top-dose-only effect, or another doubt; inactive means no such curve, though single readings can be large; an effect the other way counts as inactive or inconclusive.

Results for CCC1CCCCN1Cc1cc(OC)c(O)c([N+](=O)[O-])c1 (configuration not stated) ?
Giardia kill: -1.7; BRCA1 expr act: 0.4%; p53 reactivation: 1.5%; Gal4-VP16 FLuc: -11.3%; ELG1 DNA repair: -6.0%; RORg inh: -9.6%

Results for COC(=O)c1ccc2nc(NC(=O)COC(=O)CSc3nc(C)cc(C)n3)sc2c1 ?
Giardia kill: -1.4; BRCA1 expr act: 26.6%; p53 reactivation: inconclusive; Gal4-VP16 FLuc: -1.8%; ELG1 DNA repair: inconclusive; RORg inh: -14.0%

What do the screens show for `COc1ccc(NC(=O)C(C)N2c3cccc4cccc(c34)S2(=O)=O)cc1OC` (configuration not stated)?
Giardia kill: 4.9; BRCA1 expr act: -69.1%; p53 reactivation: -17.1%; Gal4-VP16 FLuc: inconclusive; ELG1 DNA repair: 7.31µM*; RORg inh: inconclusive

Results for CC1=NN(/C(=N\c2nnc(C)s2)Nc2ccc(C(C)(C)C)cc2)[C@H](c2ccc(C)cc2)S1 ?
Giardia kill: 4.1; BRCA1 expr act: -40.9%; p53 reactivation: 4.8%; Gal4-VP16 FLuc: inconclusive; ELG1 DNA repair: inconclusive; RORg inh: 17.8µM*

Results for C/C(=N\NC(=O)c1ccc(F)cc1)c1ccc(N2CCOCC2)cc1 ?
Giardia kill: -10.1; BRCA1 expr act: 34.8%; p53 reactivation: -3.4%; Gal4-VP16 FLuc: -3.3%; ELG1 DNA repair: inconclusive; RORg inh: -21.4%

What do the screens show for `CC(=O)Nc1cccc(C(=O)N2CCN(Cc3ccccc3)CC2)c1`?
Giardia kill: 29.9; BRCA1 expr act: -0.4%; p53 reactivation: -6.4%; Gal4-VP16 FLuc: -7.2%; ELG1 DNA repair: -1.1%; RORg inh: -13.3%

What do the screens show for `CC(C)(C)c1cc(O)c(C(C)(C)C)cc1O`?
Gal4-VP16 FLuc: -18.0%; RORg inh: -32.2%

Results for Cn1c(Cn2c3ccccc3c3ccccc32)n[nH]c1=S ?
Giardia kill: 12.2; BRCA1 expr act: 0.6%; p53 reactivation: -6.9%; Gal4-VP16 FLuc: 12.6µM*; ELG1 DNA repair: -22.8%; RORg inh: 3.55µM*

How did Cc1ccc(Nc2nc(N)nc(CSc3nncn3C)n2)cc1 do in these assays?
Giardia kill: 6.4; BRCA1 expr act: 87.9%; p53 reactivation: inconclusive; Gal4-VP16 FLuc: 11.2µM*; ELG1 DNA repair: inconclusive; RORg inh: -84.4%

What do the screens show for `C/C(CC(=O)NC12CC3CC(CC(C3)C1)C2)=N\NC(=O)c1cnccn1`?
Giardia kill: -2.5; BRCA1 expr act: 3.7%; p53 reactivation: 10.9%; Gal4-VP16 FLuc: inconclusive; ELG1 DNA repair: 23.6%; RORg inh: 12.6µM*

What do the screens show for `O=c1[nH]c(CSc2nnc(-c3ccncc3)n2Cc2ccco2)nc2ccccc12`?
Giardia kill: 6.8; BRCA1 expr act: 0.3%; p53 reactivation: -3.9%; Gal4-VP16 FLuc: -2.3%; ELG1 DNA repair: -9.8%; RORg inh: 11.2%[10 µM]

Results for CCC1CCCCN1C(=S)NC(=O)c1cc(Br)ccc1Cl (configuration not stated) ?
Giardia kill: -6.2; BRCA1 expr act: -22.2%; p53 reactivation: 5.1%; ELG1 DNA repair: -13.6%

How did CCc1n[nH]c(=S)n1/N=C/c1cccc2ccccc12 do in these assays?
Giardia kill: 7.7; BRCA1 expr act: -14.6%; p53 reactivation: 5.9%; Gal4-VP16 FLuc: 7.94µM*; ELG1 DNA repair: 6.6%; RORg inh: 7.08µM*

Results for COC(=O)c1ccn(C(=O)c2ccc(Cl)cc2)n1 ?
Giardia kill: 3.9; BRCA1 expr act: 2.5%; Gal4-VP16 FLuc: -8.4%; RORg inh: 0.4%

What do the screens show for `CCN(CC)C(=O)C1CCN(S(=O)(=O)c2ccc3c(c2)CCCN3C(=O)C2CCC2)CC1`?
Giardia kill: -21.2; BRCA1 expr act: -25.4%; p53 reactivation: -4.2%; Gal4-VP16 FLuc: -5.0%; ELG1 DNA repair: 23.1µM*; RORg inh: 19.1%

High-throughput results (PubChem)
